Paper PMC7862700, “An all-to-all approach to the identification of sequence-specific readers for epigenetic DNA modifications on cytosine”

Columns and labels:
Experiment in all cases: DAPPL (digital affinity profiling via proximity ligation, sequencing); 10 mM Tris-HCl pH 7.5, 50 mM NaCl, 1 mM DTT, 4% glycerol, room temperature, 30 min; GST-TFs on glutathione beads, 16-mer random dsDNA library, 0.1% formaldehyde crosslink after washing; high values mean tight binding
Details in all cases: protein: recombinant; tags: N-terminal GST; dsDNA, one strand shown
ELK1 = biological target: T1, ELK1 (Homo sapiens, UniProt P19419 1-428)
T1 sequence: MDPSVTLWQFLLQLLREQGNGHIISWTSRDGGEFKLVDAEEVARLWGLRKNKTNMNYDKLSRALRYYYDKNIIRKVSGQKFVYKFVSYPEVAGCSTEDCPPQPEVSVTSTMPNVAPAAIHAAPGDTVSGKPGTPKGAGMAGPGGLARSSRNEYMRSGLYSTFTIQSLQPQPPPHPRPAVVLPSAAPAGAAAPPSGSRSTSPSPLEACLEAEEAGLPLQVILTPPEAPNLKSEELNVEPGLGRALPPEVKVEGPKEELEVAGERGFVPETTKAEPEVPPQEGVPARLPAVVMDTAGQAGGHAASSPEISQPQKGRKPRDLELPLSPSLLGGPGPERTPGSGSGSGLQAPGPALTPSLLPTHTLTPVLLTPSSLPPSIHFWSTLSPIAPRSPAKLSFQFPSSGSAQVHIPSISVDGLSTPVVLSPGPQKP
Outline: (§1)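 GST fusions of human transcription factors were expressed in yeast and captured with glutathione beads. Once given DNA barcodes and pooled alongside a tag-only sample, they were incubated for 30 min at room temperature with 200 nmole of a random double-stranded 16-mer DNA library in Tris/NaCl/DTT/glycerol buffer, then washed, crosslinked (0.1% formaldehyde), proximity-ligated, PCR-amplified and sequenced on an Illumina NextSeq500. The binding signal of each hexamer is its read frequency for a factor divided by its frequency for the tag-only sample.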

GABPA = biological target: T2, GABPA (Homo sapiens, UniProt Q06546 1-454)
T2 sequence: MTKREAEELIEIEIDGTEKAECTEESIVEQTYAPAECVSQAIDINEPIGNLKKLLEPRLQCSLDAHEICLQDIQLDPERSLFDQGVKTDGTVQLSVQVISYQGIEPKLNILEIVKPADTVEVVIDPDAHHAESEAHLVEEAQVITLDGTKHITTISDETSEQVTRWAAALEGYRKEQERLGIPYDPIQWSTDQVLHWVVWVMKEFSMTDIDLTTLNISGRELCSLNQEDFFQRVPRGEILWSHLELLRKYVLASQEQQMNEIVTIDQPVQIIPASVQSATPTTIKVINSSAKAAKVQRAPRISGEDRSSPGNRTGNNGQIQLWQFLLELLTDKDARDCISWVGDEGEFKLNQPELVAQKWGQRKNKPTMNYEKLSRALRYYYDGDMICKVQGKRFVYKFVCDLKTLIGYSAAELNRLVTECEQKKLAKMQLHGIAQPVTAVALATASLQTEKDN
Outline: as §1

ERG = biological target: T3, ERG (Homo sapiens, UniProt P11308 1-479)
T3 sequence: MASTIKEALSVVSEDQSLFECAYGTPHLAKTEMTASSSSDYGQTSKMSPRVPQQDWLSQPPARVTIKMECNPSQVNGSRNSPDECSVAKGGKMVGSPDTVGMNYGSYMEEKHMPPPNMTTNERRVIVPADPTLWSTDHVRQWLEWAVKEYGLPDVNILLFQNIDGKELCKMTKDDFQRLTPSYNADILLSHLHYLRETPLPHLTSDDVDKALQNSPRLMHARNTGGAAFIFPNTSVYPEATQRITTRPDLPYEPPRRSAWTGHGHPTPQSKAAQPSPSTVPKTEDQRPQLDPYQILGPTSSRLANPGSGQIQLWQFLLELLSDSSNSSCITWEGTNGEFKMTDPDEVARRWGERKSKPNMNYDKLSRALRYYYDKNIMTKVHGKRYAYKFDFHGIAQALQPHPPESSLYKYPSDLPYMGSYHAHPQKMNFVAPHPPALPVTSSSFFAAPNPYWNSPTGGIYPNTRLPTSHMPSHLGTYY
Outline: as §1

SPIB = SPIB (Homo sapiens, UniProt Q01892 1-262)
SPIB, sequence (Q01892 whole entry): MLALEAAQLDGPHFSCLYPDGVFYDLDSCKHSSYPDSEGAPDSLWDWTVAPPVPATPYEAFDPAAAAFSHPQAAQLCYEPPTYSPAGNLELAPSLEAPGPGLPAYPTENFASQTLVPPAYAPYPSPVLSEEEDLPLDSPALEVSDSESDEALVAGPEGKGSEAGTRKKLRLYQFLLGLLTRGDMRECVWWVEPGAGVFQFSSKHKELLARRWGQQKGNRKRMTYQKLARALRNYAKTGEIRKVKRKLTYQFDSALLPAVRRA
Outline: as §1

ETV5 = ETV5 (Homo sapiens, UniProt P41161 1-510)
ETV5, sequence (P41161 whole entry): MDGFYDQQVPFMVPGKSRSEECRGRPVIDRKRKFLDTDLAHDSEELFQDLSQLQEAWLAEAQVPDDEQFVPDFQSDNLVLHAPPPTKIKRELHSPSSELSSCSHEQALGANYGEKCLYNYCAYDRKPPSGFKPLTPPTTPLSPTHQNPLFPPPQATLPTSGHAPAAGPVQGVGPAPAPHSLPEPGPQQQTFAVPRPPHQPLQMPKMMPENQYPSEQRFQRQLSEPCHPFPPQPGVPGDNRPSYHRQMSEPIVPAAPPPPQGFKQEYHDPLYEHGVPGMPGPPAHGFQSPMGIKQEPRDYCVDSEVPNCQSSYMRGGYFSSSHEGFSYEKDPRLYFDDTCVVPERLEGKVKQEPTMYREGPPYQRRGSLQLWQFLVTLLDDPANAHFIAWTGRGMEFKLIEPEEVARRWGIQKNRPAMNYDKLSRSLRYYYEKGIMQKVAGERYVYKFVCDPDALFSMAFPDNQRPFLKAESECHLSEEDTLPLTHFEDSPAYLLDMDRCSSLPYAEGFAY
Outline: as §1

ELK4 = biological target: T4, ELK4 (Homo sapiens, UniProt P28324-2 1-405)
T4 sequence: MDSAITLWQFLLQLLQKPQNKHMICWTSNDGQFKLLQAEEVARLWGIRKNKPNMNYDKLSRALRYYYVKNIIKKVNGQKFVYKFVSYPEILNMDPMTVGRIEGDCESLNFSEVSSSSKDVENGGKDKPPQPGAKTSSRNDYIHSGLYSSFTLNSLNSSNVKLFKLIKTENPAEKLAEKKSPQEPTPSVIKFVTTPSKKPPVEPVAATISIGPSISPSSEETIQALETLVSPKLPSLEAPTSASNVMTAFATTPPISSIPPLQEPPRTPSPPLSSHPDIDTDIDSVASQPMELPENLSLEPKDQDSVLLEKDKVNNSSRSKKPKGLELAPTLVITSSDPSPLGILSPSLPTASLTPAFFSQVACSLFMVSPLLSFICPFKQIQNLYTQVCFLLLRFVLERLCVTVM
Outline: as §1

ELF3 = biological target: T5, ELF3 (Homo sapiens, UniProt P78545 1-371)
T5 sequence: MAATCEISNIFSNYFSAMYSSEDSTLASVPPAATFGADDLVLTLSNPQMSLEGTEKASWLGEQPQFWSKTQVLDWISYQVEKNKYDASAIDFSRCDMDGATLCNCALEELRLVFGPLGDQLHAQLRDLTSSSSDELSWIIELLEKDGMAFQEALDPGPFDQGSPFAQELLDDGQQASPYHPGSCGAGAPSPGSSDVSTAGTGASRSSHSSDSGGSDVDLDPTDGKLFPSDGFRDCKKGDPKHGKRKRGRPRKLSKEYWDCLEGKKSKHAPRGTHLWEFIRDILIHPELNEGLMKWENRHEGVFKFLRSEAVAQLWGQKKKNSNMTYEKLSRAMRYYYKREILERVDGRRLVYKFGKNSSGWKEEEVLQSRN
Outline: as §1

ERF = biological target: T6, ERF (Homo sapiens, UniProt P50548 1-548)
T6 sequence: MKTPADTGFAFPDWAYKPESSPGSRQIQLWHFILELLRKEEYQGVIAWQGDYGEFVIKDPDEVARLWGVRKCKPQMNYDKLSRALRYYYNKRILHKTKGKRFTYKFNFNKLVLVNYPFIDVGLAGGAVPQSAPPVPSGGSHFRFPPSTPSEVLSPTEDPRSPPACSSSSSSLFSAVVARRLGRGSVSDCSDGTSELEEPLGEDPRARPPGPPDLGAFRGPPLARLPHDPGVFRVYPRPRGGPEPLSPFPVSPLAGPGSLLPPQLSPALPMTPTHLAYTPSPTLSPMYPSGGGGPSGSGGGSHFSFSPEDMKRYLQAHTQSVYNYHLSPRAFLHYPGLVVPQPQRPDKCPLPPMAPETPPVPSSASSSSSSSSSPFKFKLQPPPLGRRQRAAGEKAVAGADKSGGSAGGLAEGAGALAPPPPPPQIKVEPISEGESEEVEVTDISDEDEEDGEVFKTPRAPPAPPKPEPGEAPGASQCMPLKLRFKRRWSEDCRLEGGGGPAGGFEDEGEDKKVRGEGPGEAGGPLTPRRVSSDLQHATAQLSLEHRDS
Outline: as §1

ETS2 = biological target: T7, ETS2 (Homo sapiens, UniProt P15036 1-469)
T7 sequence: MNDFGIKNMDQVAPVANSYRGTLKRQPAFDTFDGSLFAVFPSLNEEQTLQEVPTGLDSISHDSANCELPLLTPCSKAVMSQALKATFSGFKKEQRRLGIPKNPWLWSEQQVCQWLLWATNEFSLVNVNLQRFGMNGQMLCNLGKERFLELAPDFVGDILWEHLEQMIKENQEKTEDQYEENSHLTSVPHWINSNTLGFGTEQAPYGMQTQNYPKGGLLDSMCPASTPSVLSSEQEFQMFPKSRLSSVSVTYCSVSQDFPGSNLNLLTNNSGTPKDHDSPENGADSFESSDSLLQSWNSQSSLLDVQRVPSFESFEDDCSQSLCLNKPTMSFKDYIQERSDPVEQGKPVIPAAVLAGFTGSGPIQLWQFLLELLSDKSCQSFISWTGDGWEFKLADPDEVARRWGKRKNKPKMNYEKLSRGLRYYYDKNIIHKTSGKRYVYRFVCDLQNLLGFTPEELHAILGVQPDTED
Outline: as §1

SPDEF = biological target: T8, SPDEF (Homo sapiens, UniProt O95238 1-335)
T8 sequence: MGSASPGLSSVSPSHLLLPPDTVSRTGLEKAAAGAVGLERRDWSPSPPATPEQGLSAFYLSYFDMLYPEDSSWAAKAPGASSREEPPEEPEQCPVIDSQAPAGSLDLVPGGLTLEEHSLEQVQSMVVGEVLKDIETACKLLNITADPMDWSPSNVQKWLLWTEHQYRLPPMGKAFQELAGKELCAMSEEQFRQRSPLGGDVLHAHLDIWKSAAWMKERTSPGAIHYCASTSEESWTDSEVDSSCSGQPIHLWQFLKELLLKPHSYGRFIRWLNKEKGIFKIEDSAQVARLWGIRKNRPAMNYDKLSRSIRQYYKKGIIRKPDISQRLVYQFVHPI
Outline: as §1

ETV3 = biological target: T9, ETV3 (Homo sapiens, UniProt P41162-2 1-143)
T9 sequence: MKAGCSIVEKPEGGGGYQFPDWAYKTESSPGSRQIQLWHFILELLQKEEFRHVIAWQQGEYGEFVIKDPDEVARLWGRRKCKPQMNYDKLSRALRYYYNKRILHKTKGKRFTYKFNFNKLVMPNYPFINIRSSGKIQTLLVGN
Outline: as §1

## TAGTAG
ELK1
  binding signal: 1.02 fold enrichment (6-mer frequency, TF over GST control)
GABPA
  binding signal: 1.01 fold enrichment (6-mer frequency, TF over GST control)
ERG
  binding signal: 1.01 fold enrichment (6-mer frequency, TF over GST control)
SPIB
  binding signal: 1.02 fold enrichment (6-mer frequency, TF over GST control)
ETV5
  binding signal: 1.04 fold enrichment (6-mer frequency, TF over GST control)
ELK4
  binding signal: 1.02 fold enrichment (6-mer frequency, TF over GST control)
ELF3
  binding signal: 1.1 fold enrichment (6-mer frequency, TF over GST control)
ERF
  binding signal: 1.02 fold enrichment (6-mer frequency, TF over GST control)
ETS2
  binding signal: 1.06 fold enrichment (6-mer frequency, TF over GST control)
SPDEF
  binding signal: 1.02 fold enrichment (6-mer frequency, TF over GST control)
ETV3
  binding signal: 1.13 fold enrichment (6-mer frequency, TF over GST control)
